UHRF1 MBD2 ctr – UHRF1 methyl-DNA binding inhibition. Q96T88. UHRF1 binding to methylated oligo, TR-FRET. inhibition, % at 4.4 µM. 370,000 tested, 0.75% active. AID 687016; in the data active means inhibition above about 21%;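 further: UHRF1 SRA domain binding a hemimethylated CpG hairpin DNA probe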
Target sequence (Q96T88 whole entry, looked up, the tested form may be a part): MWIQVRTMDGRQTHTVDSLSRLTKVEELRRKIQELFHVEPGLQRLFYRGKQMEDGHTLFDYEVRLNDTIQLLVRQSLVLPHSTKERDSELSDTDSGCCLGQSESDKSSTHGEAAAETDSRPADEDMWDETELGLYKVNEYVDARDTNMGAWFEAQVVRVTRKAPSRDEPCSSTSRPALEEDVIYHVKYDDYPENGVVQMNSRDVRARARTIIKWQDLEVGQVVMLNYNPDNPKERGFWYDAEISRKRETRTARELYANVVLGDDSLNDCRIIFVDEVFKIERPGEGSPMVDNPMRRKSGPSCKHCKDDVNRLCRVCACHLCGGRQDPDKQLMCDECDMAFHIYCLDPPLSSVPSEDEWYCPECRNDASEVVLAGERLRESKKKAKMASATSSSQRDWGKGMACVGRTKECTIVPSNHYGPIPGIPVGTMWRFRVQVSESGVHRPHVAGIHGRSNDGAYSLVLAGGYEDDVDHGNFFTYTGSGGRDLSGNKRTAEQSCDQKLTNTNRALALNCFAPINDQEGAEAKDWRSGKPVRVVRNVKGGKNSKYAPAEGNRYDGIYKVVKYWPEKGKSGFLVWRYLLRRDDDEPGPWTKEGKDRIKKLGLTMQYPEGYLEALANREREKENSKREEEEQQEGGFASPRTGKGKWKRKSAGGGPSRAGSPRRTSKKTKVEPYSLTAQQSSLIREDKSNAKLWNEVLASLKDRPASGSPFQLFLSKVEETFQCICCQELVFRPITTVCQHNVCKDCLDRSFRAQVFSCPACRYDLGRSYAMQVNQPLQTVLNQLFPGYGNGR
PfGluPho inh – PfG6PD (Plasmodium falciparum) enzyme inhibition | inhibition, % at 20 µM | AID 504690 | PfGluPho enzyme, NADPH resazurin-diaphorase fluorescence | 350,000 tested, 0.78% active;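 active means inhibition reaching at least a set limit at 20 µM in the primary screen, cut at about 59% in these data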
PfM18AAP inh – blocks P. falciparum M18 aspartyl aminopeptidase; recombinant PfM18AAP, H-Glu-NHMec fluorogenic cleavage; inhibition, % at 7.35 µM; 290,000 tested, 1.2% active;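 active means inhibition above the campaign mean inhibition over all tested compounds plus 3 SD, cut at about 28% in these data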
PRMT1 inh – inhibitors of human PRMT1 | Q99873 | recombinant PRMT1, activity-based probe fluorescence polarization | inhibition, % at 2.79 µM | 370,000 tested, 1.3% active | AID 652257;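 active means inhibition above about 21% made by adding two undisclosed values, limit read from the data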
MBD2 inh – blocks human MBD2 binding to methylated DNA; inhibition, % at 4.4 µM; Q9UBB5; TR-FRET, MBD2 binding to methylated oligonucleotide; 370,000 tested, 0.31% active; AID 686964; in the data active means inhibition above about 13%
Of the large screens only hits and unclear results are named; the others gave an inactive call. An excerpt weighted towards active compounds, which were near 3.3% of everything screened.

Cc1ccccc1S(=O)(=O)Cc1ccc(C(=O)NCc2ccc(F)cc2)o1	none
O=C(NCCc1ccccc1)OCc1cn(Cc2ccc(C(F)(F)F)cc2)nn1	none (no result: PfGluPho inh, PfM18AAP inh)
Cc1cc(C(=O)OCC(=O)NCCc2ccc(S(N)(=O)=O)cc2)c2ccccc2n1	none (no result: PfM18AAP inh)
COc1ccc(CN2C(=NC(=O)C3CCCCC3)SC3CS(=O)(=O)CC32)cc1 (stereo not drawn)	none
CC(=O)N=C1SC2CS(=O)(=O)CC2N1c1c(Cl)cccc1Cl (stereo not drawn)	UHRF1 MBD2 ctr 24
COC(=O)[C@]12C[C@H](CC(=O)NCCc3ccccc3OC)C(=O)N(CCc3ccc(OC)c(OC)c3)C1=C[C@H](C(C)C)O[C@@H]2C1CC1	none (no result: PfGluPho inh, PfM18AAP inh)
CCOC(=O)C(=O)Cc1cccnn1	UHRF1 MBD2 ctr 25 (no result: PfM18AAP inh)
Cc1oc2cc(O)ccc2c(=O)c1-c1nncn1-c1ccccc1	PRMT1 inh 52.3
Cc1ccc(C(=O)NC2CCCCN(C(C)C)C2=O)cc1 (stereo not drawn)	none (no result: PfGluPho inh, PfM18AAP inh)
CC1(C)CC(Nc2ccc(Nc3ccccc3)cc2)CC(C)(C)N1	PRMT1 inh 23
CCOC(=O)C1Nc2ccc(C)cc2C2C=CCC12 (stereo not drawn)	PRMT1 inh 23 (no result: PfM18AAP inh)
Cc1nn(-c2ccccc2)c2c1C(c1ccc(O)c(O)c1)N1C(=N2)C(Nc2ccccc2)=Nc2ccccc21 (stereo not drawn)	PfM18AAP inh 34.2
COCCNC(=O)C[C@@H]1C[C@H]2c3cc(NC(=O)Nc4ccc(F)cc4)ccc3O[C@H]2[C@H](CO)O1	none (no result: PfM18AAP inh)
CCNS(=O)(=O)c1ccc(NC(=O)Nc2ccccc2OC)cc1	UHRF1 MBD2 ctr 23
CCN(CC)C(=O)CC[C@H]1CC[C@]2(CCCN(Cc3ccc(N(C)C)cc3)C2)O1	none (no result: PfGluPho inh, PfM18AAP inh)
CCOc1cc(/C=N/N=C/c2ccc(O)c(OCC)c2)ccc1O	none
Cc1ccc(S(=O)(=O)N(C)C)cc1NC(=O)COC(=O)CCC1CCCCC1	none (no result: PfM18AAP inh)
CCCOC(=O)CCCCCCCCC(O)CN1CCCCC1 (stereo not drawn)	UHRF1 MBD2 ctr 23
O=C(Nc1cccc2c1CCCC2)c1ccccc1Br	none
N#Cc1cccc(NC(=O)COC(=O)c2ccccc2Sc2ccccc2C#N)c1	UHRF1 MBD2 ctr 34
CC(=O)c1cccc(NC(=O)CSC(=O)c2ccccc2)c1	PRMT1 inh 48.7
Cc1cc2nc3n(c2cc1C)CC1CC(C(=O)NCc2ccco2)N(C)C31 (stereo not drawn)	UHRF1 MBD2 ctr 45.0 (no result: PfM18AAP inh)
COc1ccc(-n2c(-c3ccco3)n[nH]c2=S)cc1	none
CC(C)NC(=O)N(C)C[C@H]1OCCCC[C@H](C)Oc2ccc(NS(=O)(=O)c3ccccc3)cc2C(=O)N([C@H](C)CO)C[C@H]1C	UHRF1 MBD2 ctr 22 (no result: PfM18AAP inh)
N#Cc1cccc(NC(=O)COC(=O)C2CCC2)c1	none (no result: PfM18AAP inh)
CC(CN1CCCCC1)C(=O)NN (stereo not drawn)	UHRF1 MBD2 ctr 21
O=C(O)c1ccc2c(c1)[C@@H]1C=CC[C@@H]1[C@H](c1ccccn1)N2	UHRF1 MBD2 ctr 98, PRMT1 inh 70, MBD2 inh 91
O=C(c1cccc(-n2cccc2)c1)N1CCN(S(=O)(=O)c2ccccc2)CC1	UHRF1 MBD2 ctr 56, MBD2 inh 28 (no result: PfGluPho inh, PfM18AAP inh)
O=C(NCC(c1ccccc1)c1ccccc1)[C@H](Cc1ccccc1)NC1(C(=O)NC2CCCCC2)CCCCCC1	none (no result: PfGluPho inh, PfM18AAP inh)
C=CCN(CC#Cc1ccccc1)CC1CC1	none (no result: PfGluPho inh, PfM18AAP inh)
N=C1S/C(=C\c2ccc(-c3ccccc3C(=O)O)o2)C(=O)N1c1ccc2c(c1)OCO2	UHRF1 MBD2 ctr 23.4
COc1cc(/C=C2\CCC/C(=C\c3ccc(O)c(OC)c3)C2=O)ccc1O	PRMT1 inh 22.0
CN(CC(=O)Nc1cccc2ccccc12)C(=O)c1ccc(F)cc1F	UHRF1 MBD2 ctr 29 (no result: PfM18AAP inh)
CCOc1ccc(OCCCC(=O)N2CCN(S(=O)(=O)c3ccccc3C#N)CC2)cc1	none (no result: PfM18AAP inh)
COc1ccc(NC(=O)CSc2nnc(-c3ccco3)c(-c3ccco3)n2)cc1OC	PfM18AAP inh 31.0
CCOC(=O)c1ccc(NC(=O)C(=O)NCc2ccco2)cc1	UHRF1 MBD2 ctr 24.4
COC(=O)C1CN(Cc2cn(Cc3ccc(C)cc3)nn2)CCS(=O)(=O)N1Cc1ccc(F)cc1 (stereo not drawn)	none (no result: PfGluPho inh, PfM18AAP inh)
CCOC(=O)C(Cc1ccc(O)cc1)NC(=O)c1cc2c(cn1)[nH]c1ccccc12 (stereo not drawn)	none (no result: PfGluPho inh, PfM18AAP inh)
O=C1CCN(N=Nc2cccc(Cl)c2)N1	PfM18AAP inh 31.3 (no result: UHRF1 MBD2 ctr, PfGluPho inh, PRMT1 inh, MBD2 inh)
COc1ccc(N(C(=O)CNC(=O)c2ccco2)C(C(=O)NC2CCCCC2)c2cccnc2)cc1 (stereo not drawn)	none
CCOc1ccc(CN(C)C(=O)c2ccc3ccccc3n2)cc1	none
Oc1ccc(N=Cc2ccc(O)c(O)c2)cc1	PfGluPho inh 67.3, PfM18AAP inh 45.6 (no result: UHRF1 MBD2 ctr, PRMT1 inh, MBD2 inh)
Cc1ccc2c(c1)C(CS(=O)(=O)NCCc1ccccc1)NC2 (stereo not drawn)	none (no result: PfGluPho inh, PfM18AAP inh)
O=C1CCCC2=C1C(c1ccc(O)c(O)c1)Nc1ccc3ccccc3c12 (stereo not drawn)	none (no result: PfM18AAP inh)
COc1ccc(NC(=O)c2sc3nc(N4CCOCC4)c4c(c3c2N)CC(C)(C)OC4)c(OC)c1	PfM18AAP inh 31
CCN1CCCCC(NC(=O)c2ccc(F)c(F)c2)C1=O (stereo not drawn)	none (no result: PfGluPho inh, PfM18AAP inh)
O=C(NC1=NCCS1)C1CC(=O)N(c2ccc(Cl)cc2)C1 (stereo not drawn)	none
Nc1sccc1C(=O)c1ccc(Cl)cc1	UHRF1 MBD2 ctr 29.6
COc1cccc(C(=O)NN2C(=O)C3C4C=CC(O4)C3C2=O)c1 (stereo not drawn)	PRMT1 inh 23
O=S1(=O)CC(N2CCN(Cc3ccccc3F)CC2)CN1Cc1cn(Cc2ccc(C(F)(F)F)cc2)nn1 (stereo not drawn)	UHRF1 MBD2 ctr 21.0 (no result: PfGluPho inh, PfM18AAP inh)
O=S(=O)(c1ccc(NC(=S)NN=C(Cc2ccccc2)Cc2ccccc2)cc1)N1CCOCC1	PfM18AAP inh 29.3
COc1ccc(NC(=S)N2CCC(C(=O)c3ccc(C)cc3)CC2)c(OC)c1	UHRF1 MBD2 ctr 26
Cc1ccc(C(=O)NCc2cccnc2)cc1S(=O)(=O)N1CCCCCC1	none
C=CCCC1CN(Cc2ccc(OC)cc2)S(=O)(=O)c2c(cccc2Sc2ccc(OC)c(OC)c2)O1 (stereo not drawn)	none (no result: PfGluPho inh, PfM18AAP inh)
CC1Oc2ccccc2N(CC(=O)Nc2ccc(F)cc2)C1=O (stereo not drawn)	none
CC1c2cccn2CCN1S(=O)(=O)c1ccc(F)cc1 (stereo not drawn)	UHRF1 MBD2 ctr 30 (no result: PfM18AAP inh)
O=C(Oc1ccccc1)c1ccc(NC(=O)c2ccco2)cc1	PRMT1 inh 24.4
Cc1nn(-c2ccccc2)c(C)c1/C=N/n1c(-c2ccccc2Br)n[nH]c1=S	none
COc1cccc(NC(=O)CSc2nnc(-c3ccco3)c(-c3ccco3)n2)c1	PRMT1 inh 47.3
COc1cccc(-c2nn(-c3ccccc3)cc2C(=O)NCC(=O)O)c1	UHRF1 MBD2 ctr 22.3
CCOC(=O)C1=C(C(=O)OCC)C2N(Cc3ccc(C#N)cc3)c3ccccc3[C@@]23C[C@@H](C(=O)OC)N(S(=O)(=O)c2ccc(C)cc2)C3=N1 (stereo partly drawn)	none (no result: PfGluPho inh, PfM18AAP inh)
COc1ccccc1N1C(=N)S/C(=C\c2ccc(-c3ccccc3C(=O)O)o2)C1=O	none
C[C@H]1COc2cc(Br)ccc2S(=O)(=O)N1Cc1cn(CCC2OCCO2)nn1	none (no result: PfGluPho inh, PfM18AAP inh)
CCOC(=O)c1c(-c2cc(OC)c(OC)c(OC)c2)csc1NC(=O)c1ccccc1	none (no result: PfM18AAP inh)
CC(C)(C)c1cc(-c2n[nH]c(=S)n2-c2ccc(Cl)cc2)n[nH]1	none
Nc1nonc1-n1nnc(C(=O)N/N=C/c2ccco2)c1CSc1ccc(Cl)cc1	none (no result: PfM18AAP inh)

From PubChem
